Laboratory results reported in PubChem BioAssay.

Assay: viability loss of caspase-8 NB7 cells with TRAIL – with/without TRAIL, luminescence panel, confirmation (AID 651596)
Settings: NB7 neuroblastoma + caspase-8, without TRAIL, NB7 Caspase-8, without TRAIL, mean of runs, at 10 µM

| SMILES | activity |
| --- | --- |
| Cc1ccc(-c2cc(-c3ccccc3)no2)c(O)c1 | 60.2% |
| Cc1ccc(N(NC(=O)C(O)(c2ccccc2)c2ccccc2)C(=O)CCl)cc1 | 97.6% |
| Cc1ccc(C(=O)N/C(=C\c2ccc(-c3ccccc3[N+](=O)[O-])o2)C(=O)NCCCN2CCOCC2)cc1 | 48.9% |
| C=C(C)c1cc2c(ccc3ccc(=O)oc32)o1 | 91% |
| Cc1cccc(NC(=O)CCc2ccc(N3C(N)=NC(N)=NC3(C)C)cc2)c1 | 80.4% |
| Cc1ccc2oc(-c3ccccc3)c(C(=O)O)c(=O)c2c1 | 39.2% |
| NC(=S)NN=C1c2ccccc2-c2c(F)c(F)c(F)c(F)c21 | 71.4% |
| COc1cccc(C(=O)Nc2nc3ccccc3[nH]2)c1 | 85.3% |
| O=C(NC(=S)N1CCN(c2ccc(C(F)(F)F)cc2[N+](=O)[O-])CC1)c1cccs1 | 62.1% |
| O=[N+]([O-])c1ccc(/C=C/c2ccc3ccccc3n2)cc1 | 68.5% |
| COc1ccc(C2NN=C(c3ccc(C)cc3)S2)cc1 (centres undefined) | 42.1% |
| C=CCn1c2ccccc2c(=O)c2cc(C#CC3(O)CCCCC3)ccc21 | 79.7% |
| C=C(C)[C@@H]1C2=CC(C(=O)OC)=C(C[C@H](C(=C)C)[C@H]3O[C@H]3C3=C[C@H]1OC3=O)O2 | 96% |
| O=C(N/N=C\c1ccc(CNS(=O)(=O)c2ccc(Cl)cc2)o1)C(=O)Nc1ccc(Oc2ccccc2)cc1 | 91.1% |
| Cc1ccc(/C=C/C2=NN(C)C(=O)CC2)cc1 | 40.1% |
| CC(C)(C)c1ccc(/C=N/NC(=O)c2ccccn2)cc1 | 75% |
| C/C(=N\NC(=O)c1ccc(Cl)cc1)c1cccs1 | 81.4% |
| Cc1ccc(C(=O)Nc2nc3c(s2)CCCC3)o1 | 69.2% |
| Cc1csc(C(C#N)C(=O)c2cc3ccccc3o2)n1 (centres undefined) | 61.2% |
| Cc1cccc2sc(NNC(=O)c3ccc(S(=O)(=O)N4CCCC(C)C4)cc3)nc12 (centres undefined) | 42.3% |

| SMILES | activity |
| --- | --- |
| O=c1c(-c2ccc3c(c2)OCCO3)coc2cc(OC3OC(CO)C(O)C(O)C3O)ccc12 (centres undefined) | 53.9% |
| O=c1c2ccccc2oc2ccc(C#CC3(O)CCCCC3)cc12 | 84.8% |
| Cc1ccc2nc(-c3ccncc3)cc(C(=O)Nc3ccncc3)c2c1 | 6.6% |
| CC(C)c1nnc(NC(=O)c2c(O)c3cccc4c3n(c2=O)CCC4)s1 | 36.5% |
| CCOc1ccc(/C=C2\CCc3ccccc3C2=O)cc1 | 79.2% |
| O=C(/C(=C/c1ccc(Cl)cc1)c1nc2ccccc2[nH]1)c1ccccc1 | 85.1% |
| CCOC(=O)C1=C(C)OC(=Cc2ccc(OC)cc2)C1=O | 70% |
| Cc1ccsc1C(=O)Nc1ccc2c(c1)OCCO2 | 45.1% |
| CCC(C)c1ccc2oc(-c3ccc(NC(=O)Cn4cnc5c(=O)n(C)c(=O)n(C)c54)cc3)nc2c1 (centres undefined) | 66.9% |
| O=C(Nc1cccc(O)c1)c1cc(-c2ccccc2Cl)on1 | 78% |
| C[n+]1c(-c2ccccc2)cc2c(=Cc3ccccc3)c3ccccc3n21 | 75.4% |
| C/C(=N\NC(=O)c1nn(C)c(C)c1Br)c1cccc(NC(=O)c2ccc(F)cc2)c1 | 50.5% |
| COc1ccc(C(=O)Nc2nnc(SCC(=O)NCc3ccco3)s2)c(OC)c1 | 61.2% |
| CCOc1ccc2nc(NC(=O)CN3CCC(n4nnc5cc(C(F)(F)F)ccc54)CC3)sc2c1 | 66.9% |
| C=C1CC2(CC(c3ccccc3)OC(c3ccccc3)C2)OC1=O (centres undefined) | 73.1% |
| CCOC(=O)Cc1csc(NC(=O)c2cc3c(s2)CCCC3)n1 | 58.8% |
| Cn1cnc([N+](=O)[O-])c1Sc1nc(N)nc2c1ncn2C1CC(O)C(CO)O1 (centres undefined) | 65.6% |
| CN(C)C=Nc1ccc2nc3c(cc2c1)[nH]c1ccccc13 | 76.3% |
| NNc1nc(-c2ccccc2)nc2sc3c(c12)CCCC3 | 54.4% |
